Most compounds without a hit are left out; they make up all but 12% or so of the library.
INS promoter inh: TRM-6 insulin promoter activity inhibition; inhibition, % at 2 µM; TRM-6 cells (human fetal islet line), insulin promoter-eGFP reporter, imaging; reporter expression induced with tamoxifen; AID 1273; 0.9% of 130,000 active;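 active means inhibition above the mean plus 3 SD, with well images judged a real hit on visual review, cut at about 60% in these data, passing the limit was not always enough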
L major viab: Leishmania major promastigote growth inhibition; Leishmania major promastigotes, resazurin fluorescence viability; inhibition, % at 10 µM; 9% of 200,000 active; AID 1063; in the data active means inhibition above about 50%;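 further: promastigotes grown with compound for 44 hours at 28 °C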
WT yeast gro inh: growth inhibition of WT yeast, mitochondrial fusion screen | mitochondrial fusion phenotypic screen, WT strain | inhibition, % at 10 µM | 2.1% of 190,000 active; in the data active means inhibition above about 58%; tested in S. cerevisiae
Insulin prom up: MIN6 insulin promoter up-regulation; MIN6 insulin promoter-GFP reporter, high-content imaging; active compounds read high; z-score at 5 µM; 0.3% of 190,000 active; AID 1625;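 active means z-score above 3 at 5 µM with at least 500 cells counted in the well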
ROMK mod: modulators of human ROMK potassium channel; 2% of 130,000 active; P48048; Tet-inducible ROMK, thallium flux fluorescence; actives lie on both sides; B-score at 10 µM;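 active means signal ratio slope over the read window, or its plate-corrected B-score, at least 3 SD from the plate mean, either direction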;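 further: B-score of the F/F0 ratio slope over 7 to 12 s after thallium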
Cl transport mod: KCC2 (human) Cl- transport modulation. AID 1456. B-score of Tl+ flux slope (higher = more flux/activation; lower = inhibition) at 10 µM. 2.2% of 190,000 active. KCC2 cells, thallium flux FluoZin-2 fluorescence. Q9H2X9;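 active means thallium flux slope and its plate-corrected score both differing from the plate sample mean at a set confidence after two filtering rounds, in either direction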;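 further: slope of fluorescence scaled to starting intensity during 10 to 20 s after thallium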
Target sequence (Q9H2X9 whole entry, looked up): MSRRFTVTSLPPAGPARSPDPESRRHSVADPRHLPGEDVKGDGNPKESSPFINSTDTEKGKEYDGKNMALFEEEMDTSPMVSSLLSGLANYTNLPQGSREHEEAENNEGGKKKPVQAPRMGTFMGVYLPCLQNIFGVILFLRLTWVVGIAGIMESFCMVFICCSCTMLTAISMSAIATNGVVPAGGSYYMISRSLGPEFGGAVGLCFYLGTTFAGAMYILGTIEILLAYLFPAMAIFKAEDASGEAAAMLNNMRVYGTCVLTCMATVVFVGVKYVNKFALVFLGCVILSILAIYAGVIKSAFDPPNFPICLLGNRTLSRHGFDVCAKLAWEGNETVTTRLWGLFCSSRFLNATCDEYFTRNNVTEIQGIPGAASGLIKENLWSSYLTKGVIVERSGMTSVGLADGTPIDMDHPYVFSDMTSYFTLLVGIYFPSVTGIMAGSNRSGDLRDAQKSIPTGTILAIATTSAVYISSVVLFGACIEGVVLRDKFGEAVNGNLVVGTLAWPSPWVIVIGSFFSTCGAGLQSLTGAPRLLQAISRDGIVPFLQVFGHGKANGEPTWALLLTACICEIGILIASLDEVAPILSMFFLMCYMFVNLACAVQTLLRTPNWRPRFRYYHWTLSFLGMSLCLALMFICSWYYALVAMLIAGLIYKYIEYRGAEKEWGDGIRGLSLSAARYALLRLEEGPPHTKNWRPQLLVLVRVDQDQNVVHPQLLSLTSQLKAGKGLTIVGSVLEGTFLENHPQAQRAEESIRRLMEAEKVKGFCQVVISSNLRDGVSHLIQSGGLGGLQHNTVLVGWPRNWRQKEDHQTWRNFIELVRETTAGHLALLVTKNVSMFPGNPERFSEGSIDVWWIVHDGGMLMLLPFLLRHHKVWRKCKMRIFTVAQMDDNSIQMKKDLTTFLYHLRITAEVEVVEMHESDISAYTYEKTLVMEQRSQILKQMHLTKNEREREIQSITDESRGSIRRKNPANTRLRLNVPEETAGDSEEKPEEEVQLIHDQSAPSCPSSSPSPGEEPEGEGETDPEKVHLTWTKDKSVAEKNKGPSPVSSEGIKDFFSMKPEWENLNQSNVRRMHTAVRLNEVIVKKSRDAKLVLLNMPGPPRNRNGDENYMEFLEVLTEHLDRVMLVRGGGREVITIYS
A number is an active result; i = inactive; nt = no result shown.

SMILES	INS promoter inh	L major viab	WT yeast gro inh	Insulin prom up	ROMK mod	Cl transport mod
CCOC(=O)c1c(CN2CCN(Cc3ccccc3)CC2)n(C)c2cc(Br)c(OC)cc12	i	i	95	i	i	i
COc1ccccc1NC(=O)Cn1c(=O)n(CCc2c[nH]c3ccccc23)c(=O)c2cccnc21	i	65	i	i	i	i
O=C(c1ccccc1F)N1CCN(c2ccc([N+](=O)[O-])c(N3CCOCC3)c2)CC1	nt	i	i	i	i	i
COc1cc(/C=C2\SC(N3CCc4ccccc4C3)=NC2=O)cc(OC)c1OC	i	54	i	i	nt	i
CC(=O)c1cccc(NC(=O)c2oc(C)nc2C)c1	i	72	i	i	i	nt
O=C(N/N=C/c1cccc(O)c1)NC1CCCCC1	nt	i	i	i	i	i
COc1cc(CNc2ccc(C(=O)O)cc2)cc(Br)c1OCC(=O)NC(C)(C)C	nt	i	i	i	i	i
COc1ccc(OCC(=O)c2c[nH]c3ccccc23)cc1	i	i	i	i	i	i
CCCc1[nH][nH]c(=O)c1C(c1cccc(Cl)c1)C(C#N)C#N (stereo not given)	i	i	i	i	i	i
COc1c2c(nc3ccccc13)OC(C(C)(O)COC(C)=O)C2 (stereo not given)	i	i	i	3.3	nt	i
Cc1ccc(-c2nnc(SCC(=O)NC(=O)Nc3ccc(C)cc3C)n2N)cc1	nt	i	i	i	nt	i
Nc1nc2ccc([N+](=O)[O-])cc2[nH]1	nt	nt	nt	i	nt	i
Cc1noc(C)c1S(=O)(=O)N1CCCC(C(=O)N2CCN(C3CCCCC3)CC2)C1 (stereo not given)	nt	93	i	i	nt	i
O=C(Cn1ccc([N+](=O)[O-])n1)NCc1cccnc1	i	i	i	i	i	i
NNC(=O)CCN1CCN(Cc2ccccc2)CC1	i	i	i	i	i	i
CCCCc1ccc(C2C3=C(CC(C)(C)CC3=O)NC3=C2C(=O)c2ccccc23)cc1 (stereo not given)	nt	99	i	i	i	i
CC(=O)Nc1ccc(/C=N/NC(=O)c2cccc(S(=O)(=O)N3CCOCC3)c2)cc1	nt	i	i	i	i	i
N#CC(c1ccc(Cl)cc1)(c1ncc(C(F)(F)F)cc1Cl)N1CCOCC1 (stereo not given)	i	i	69.9	nt	nt	nt
C=CCNCCOCCOc1ccc(C)cc1Br	i	99	i	i	i	i
CCCn1c(SCC(=O)c2c[nH]c3ccccc23)nnc1-c1ccncc1	i	i	i	i	nt	i
CCCN1CCN(c2ncnc3c2nnn3Cc2ccccc2)CC1	nt	97	i	i	i	i
C=CCNC(=S)N(C1CCCCC1)C1CCCCC1	i	i	72	i	i	i
Cc1ccccc1OCC(=O)N/N=C/c1cccc(Oc2ccc([N+](=O)[O-])cc2[N+](=O)[O-])c1	i	74.0	i	i	nt	i
O=C1/C(=C/c2ccc(C(=O)O)cc2)CCC/C1=C\c1ccc(C(=O)O)cc1	i	66	i	i	i	i
Cc1cc(C)c2ccc(/C=N/O)nc2c1O	nt	nt	nt	i	nt	i
SMILES	INS promoter inh	L major viab	WT yeast gro inh	Insulin prom up	ROMK mod	Cl transport mod
Cc1cc2cc(C(=O)N3CCc4c([nH]c5ccccc45)C3c3ccccn3)ccc2o1 (stereo not given)	nt	nt	nt	i	nt	i
COc1ccc(OC)c(NC(=O)CSc2nnc(CNC(=O)c3ccco3)o2)c1	i	i	i	i	i	nt
CCOC(=O)c1nn(-c2ccccc2F)c2nc(-c3ccco3)c(C#N)c(=O)n12	i	i	i	i	i	i
CSc1ccc(CNc2ccccc2)cc1	i	99.5	i	i	nt	i
O=C1c2cc(N3CCCC3)c([N+](=O)[O-])cc2C(=O)N1c1ccccc1	i	60	i	i	i	i
CCOC(=O)c1c(NC(=O)CN2CCN(C(=O)c3ccco3)CC2)sc2c1CCCC2	i	52	66	i	nt	i
CC(C(=O)N=Nc1c(O)[nH]c2ccccc12)n1cnc2ccccc2c1=O (stereo not given)	i	i	i	i	i	i
CCCN(Cc1ccccc1)C(=S)Nc1ccc(SC(F)F)cc1	i	53	70	i	i	i
COc1cc2c(C#N)c(N3CCc4ccccc4C3)nc(N)c2c(N)n1	nt	54	i	i	nt	i
CC(C)NS(=O)(=O)c1ccc(NC(=O)C2CC3C=CC2C3)cc1 (stereo not given)	i	i	75	nt	nt	nt
CCOC(=O)c1cnc(Nc2nc3ccccc3o2)nc1CSC(=S)N(CC)CC	nt	100	i	nt	nt	i
O=C1C=C(Nc2ccc(O)cc2)CC(c2ccco2)C1 (stereo not given)	i	i	i	6.8	i	i
O=C(CSc1ccc(Br)cc1)NCC1CCCO1 (stereo not given)	i	i	i	i	i	i
COc1ccccc1N1CCN(C(CNS(=O)(=O)c2ccccc2)c2cccnc2)CC1 (stereo not given)	i	93	i	i	i	nt
Cc1ccc(C)c(N2C(=O)CC(N3CCN(Cc4ccc5c(c4)OCO5)CC3)C2=O)c1 (stereo not given)	i	87	i	i	i	nt
O=C(N1CCOCC1)N1CCN(c2ccccc2)CC1	i	i	i	i	nt	i
Cc1[nH]n(-c2cccc(Cl)c2)c(=O)c1C=NCc1ccco1	i	i	i	i	i	i
c1ccc(-c2oc3ncnc(NCCCN4CCOCC4)c3c2-c2ccccc2)cc1	nt	100	i	i	i	i
O=C(CCCN1C(=O)c2cccc3cccc(c23)C1=O)N1CCN(c2ccc(F)cc2)CC1	nt	58	i	i	i	i
CSc1cccc(NS(=O)(=O)c2ccc(F)cc2)c1	i	55.5	i	i	nt	i
Cc1ccc(-c2ccc(C3C(C#N)=C(N)Oc4n[nH]c(C)c43)o2)cc1 (stereo not given)	i	100.5	i	i	nt	i
Cc1oc(-c2cccc(F)c2)nc1CN(Cc1ccccc1)C[C@@H]1CCC(=O)N1	nt	59.3	i	i	i	i
CCC(C)NCCCOc1c(C)cc(C)cc1Br (stereo not given)	i	99	i	i	nt	i
COc1ccc(-c2nn(C)c(=O)c3ccccc23)cc1CNC(=O)CN1CCOCC1	i	i	nt	nt	i	i
Nc1nc(Nc2ccccc2)nc2ccccc12	i	80	i	i	i	i
SMILES	INS promoter inh	L major viab	WT yeast gro inh	Insulin prom up	ROMK mod	Cl transport mod
COc1ccc(C2CC(c3cccs3)=NN2c2ccc(C=O)cc2)cc1 (stereo not given)	i	92	i	i	i	i
O=c1oc2ccc([N+](=O)[O-])cc2c(N2CCOCC2)c1[N+](=O)[O-]	i	i	i	i	i	nt
CN(C(=O)c1ccc(-c2nn(C)c(=O)c3ccccc23)cc1)c1ccccc1	i	i	i	i	i	i
COc1cc(CNCCSc2nnnn2C)cc(Br)c1OCc1ccccc1F	i	90	i	i	i	i
COc1ccc(C(C)=O)cc1CSc1nc2cc(Cl)ccc2o1	74	i	i	i	i	nt
COc1ccc(-c2ccnc(-c3ccncc3)n2)cc1	nt	nt	nt	i	i	i
CCN(CC)CC#CCOC(c1ccccc1)c1ccccc1	i	98	i	i	i	i
O=C(Nc1nc(-c2ccccc2)cs1)C1CCCN(S(=O)(=O)c2cccc([N+](=O)[O-])c2)C1 (stereo not given)	i	93	i	i	i	i
Cc1nc(NC2=NCN(Cc3ccccc3)CN2)nc2ccccc12	nt	nt	nt	i	nt	nt

Assay outcomes from PubChem BioAssay.
